Hits are enriched below; roughly 19% of the tested compounds scored in any of these assays.
IL-1B inflam inh – inflammasome signaling inhibition, IL-1 beta readout | activity change, % at 57.5 µM | THP-1 LPS/ATP IL-1B secretion, AlphaLISA, 16 h; active compounds read low | actives 4.7% (n = 360,000); in the data active = activity change below about -50%; inconclusive = mostly about -30% to -49%
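Secreted IL-1B measured by AlphaLISA bead assay after 16 h compound exposure of THP-1 cells; compounds (final up to 57.5 uM) added 1 h before LPS (250 ng/mL) and ATP (1.25 mM) stimulation; lower signal means less secretion.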
DT40 TDP1 no CPT – qHTS for Inhibitors of human tyrosyl-DNA phosphodiesterase 1 (TDP1): qHTS in cells in absence of CPT; DT40 Tdp1-/- hTDP1 cells, no CPT, ATP luminescence, 48 h; Potency, µM (titrated, usually from 46.2 µM), without a hit: at the top dose activity change, negative = growth inhibition, usual class: inhibitors; actives 15% (n = 420,000); AID 686978, 2013; also: potency is read from the fitted curve at half-maximal effect; nearly all actives have a fitted effect of over 55% in size
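Readout: luminescence from CellTiter-Glo after 30 min in the dark at RT. Cells: DT40 Tdp1-/- with stable hTDP1, 400/well. Exposure: compounds alone, ≥48 hr, 37 °C.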
HT1080 IDH1KD tx – kills HT-1080 cells with IDH1 knockdown; Potency, µM (top dose mostly 46.1 µM), without a hit: top-dose activity, negative = toxicity, actives largely listed as cytotoxic; HT-1080 IDH1 knockdown viability, ATP luminescence, 48 h; actives 2% (n = 360,000);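 also: potency is read from the fitted curve at half-maximal effect; 0% = DMSO wells and -100% = cell-free medium wells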
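HT-1080-IDH1KD cells (IDH1 knocked down), 750/well in RPMI with 5% FBS, treated with compound 48 h at 37 degrees C. Viability by CellTiter-Glo luminescence, normalised to DMSO and no-cell wells; concentration-response curves classed.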
HT1080-NT tox – kills 2HG-producing HT-1080-NT fibrosarcoma cells; HT-1080-NT fibrosarcoma viability, CellTiter-Glo ATP luminescence, 48 h; Potency, µM (highest dose often 46.1 µM), for the others: top-dose activity, negative = less viability, actives largely listed as cytotoxic; actives 1.6% (n = 360,000); AID 686970;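 also: NT is the 2HG producing partner of a matched IDH1 knockdown line; potency is read from the fitted curve at half-maximal effect; 0% = DMSO-treated cells and -100% = media-only wells without cells; nearly all actives have a fitted effect of over 55% in size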
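Fibrosarcoma NT cells, 750 per well in 5% FBS RPMI, were exposed to compound for 48 hours. Viability: CellTiter-Glo luminescence.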
TDP1 cell CPT – growth inhibition of DT40 Tdp1-/-;hTDP1 cells with camptothecin (screen for TDP1 inhibitors) | chicken DT40 Tdp1-/-;hTDP1 cells + 20 nM CPT, ATP luminescence, 48 h | AID 686979 | Potency, µM (series often up to 46.2 µM), for the others: at the highest dose activity change, negative = growth inhibition, actives largely listed as inhibitors | actives 12% (n = 420,000); also: potency is read from the fitted curve at half-maximal effect; nearly all actives have a fitted effect of over 55% in size
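Cell growth measured by CellTiter-Glo luminescence after a minimum 48 h, 37 C compound exposure with 20 nM CPT in Tdp1-knockout DT40 cells stably expressing hTDP1, seeded 400/well; qHTS titration format.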
Numbers without * were called inactive; u = inconclusive; x = no result shown; ! = not active in a repeat. Unless noted, calls follow the shape of the dose curve; as a rule, active = well fitted curve in the direction sought with a large enough effect; inconclusive = small, poorly fitted or top-dose-only effect, or another doubt; inactive = no such curve, though single readings can be large; an effect the other way counts as inactive or inconclusive. Unless noted, % is scaled to controls: 0 for no effect and ±100 for the full control effect.

SMILES | IL-1B inflam inh | DT40 TDP1 no CPT | HT1080 IDH1KD tx | HT1080-NT tox | TDP1 cell CPT
O[C@@H]([C@H](O)[C@H](O)CBr)[C@H](O)CBr | 29 | 12µM*! | 10% | 22% | 18µM*!
COc1ccc(Nc2nc(C)cc(C)c2C(N)=O)cc1 | 15 | u | 3% | 2% | -23%
CCCCCCCCN1C(=O)[C@H](CC(=O)NCCCOCCCC)C[C@@]2(C(=O)OC)CC(C)(C)CC=C12 | -11 | 15µM* | u | -3% | u
Cc1c(C(=O)N2CCN(C3CCS(=O)(=O)C3)CC2)oc2ccc(Cl)cc12 (configuration not stated) | -6 | -15% | -8% | 1% | -18%
CCOc1ccc2nc(NC(=O)Cn3[nH]c(=O)c4ccccc4c3=O)sc2c1 | 58 | 23µM* | 8% | 6% | 23µM*
Cc1ccc2oc(=O)c(/C=C(\O)C(C)(C)C)nc2c1 | 33 | -6% | -25% | -23% | -13%
OC(c1ccccc1)(c1nc(-c2ccc3ccccc3c2)cs1)C(F)(F)F (configuration not stated) | -15 | u | u | u | 21µM*
CCc1ccc(NC(=O)Cn2ncc3c4ccccc4n(C)c3c2=O)cc1 | 35 | u | 6% | 1% | u
COc1cccc(C=C2Cc3ccccc3C2=O)c1 | -5 | -13% | -12% | -6% | 1%
O=C(N/N=C/c1cccc([N+](=O)[O-])c1)c1cc2ccccc2o1 | 2 | 23µM* | u | 14% | u
COc1ccc(Cl)cc1-c1nc(-c2ccc(NC(=O)c3ccncc3)cc2)no1 | 12 | 10µM* | 10% | u | u
O=C(Nc1cccc(Cn2cccn2)c1)c1cc2c(s1)CCCC2 | -27 | 11µM* | u | -5% | u
COc1ccccc1NS(=O)(=O)c1cc(NC(=O)Nc2cccc(C)c2)ccc1N1CCCCC1 | 12 | 9.2µM* | 1% | -3% | 15µM*
O=C(COc1ccc(F)cc1)Nc1nnc(S(=O)(=O)N2CCCC2)s1 | -4 | -10% | 6% | 8% | -1%
Cc1ccc(OCC(O)CN2CCN(Cc3ccc4c(c3)OCO4)CC2)c(C)c1 (configuration not stated) | -60*! | u | -30% | u | u
C=C(C)c1cccc(C(C)(C)NC(=O)NC2CC(C)(C)NC(C)(C)C2)c1 | -18 | -6% | -4% | -2% | u
CCCCCCn1cnc2c(oc3nc4c(cc32)CCCC4)c1=O | -29 | -29% | 2% | -3% | 23µM*
Cc1ccc2c(c1)NC(=O)[C@@]1(C)[C@@H](c3ccccc3)[C@H]3COc4ccccc4[C@@H]3N1C2=O | u | u | -4% | -24% | u
CNC(=S)N/N=C/c1ccccc1OCC(=O)O | 22 | -9% | 8% | 19% | 0%
COc1ccc(C2CC(=O)NC(NC(=O)c3ccc(Br)cc3)=N2)c(OC)c1OC (configuration not stated) | x | -9% | x | x | -9%
COc1ccc(NC(=O)CN2CCN(c3ccccn3)CC2)cc1Cl | 0 | 3% | 8% | 7% | 2%
Cc1ccc(C)c(N2CCN(CCCNC(=O)c3cnn(-c4ccccc4)c3C3CCN(C(=O)OC(C)(C)C)CC3)CC2)c1 | x | 4.6µM* | x | x | 6.5µM*
O=C(c1cccc2ccccc12)N1CCN(S(=O)(=O)c2ccccc2)CC1 | x | -7% | x | x | u
COc1ccc(/C=C/C(=O)OCC(=O)NCCC2=CCCCC2)cc1OC | 10 | 16µM* | -5% | -15% | u
Cc1ccc(-c2nn(CC(=O)NCc3ccccc3)c3c2cnc2ccc(F)cc23)cc1C | x | 3% | x | x | -29%
SMILES | IL-1B inflam inh | DT40 TDP1 no CPT | HT1080 IDH1KD tx | HT1080-NT tox | TDP1 cell CPT
CC(NC(=O)c1c(N)[nH]c(C(=O)c2ccccc2)c1-c1ccccc1Br)c1cccc2ccccc12 (configuration not stated) | -12 | u | u | u | u
COc1ccc(NC(=O)C2CCCCN2N)cc1OC (configuration not stated) | -12 | 18µM* | 11% | -2% | u
Cc1ccc(-c2csc(NS(=O)(=O)c3cccc(F)c3)n2)o1 | -15 | -19% | -1% | 2% | -13%
CCOc1ccc(CNC(=O)Cc2ccc(NC(=O)N3CCSc4ncccc43)cc2)cc1 | x | 16µM* | x | x | 16µM*
Cc1c(C)n(Cc2ccccc2)c2ccc(C(=O)O)cc12 | x | -14% | 1% | -8% | 6%
Cc1ccc([N+](=O)[O-])cc1NC(=O)CN(c1ccccc1)S(=O)(=O)N(C)C | x | -27% | x | x | 1%
COCOc1cccc(CN2CCC(C)(Oc3cccc(C#N)c3)C2)c1 (configuration not stated) | -15 | -34% | -14% | -11% | u
O=C(NC1CCCCC1)c1cccc2c(-c3ccc(F)c(F)c3)coc12 | -19 | u | -17% | 22% | u
O=S(=O)(c1ccc(N2CCCC2)cc1)C(F)(F)F | -18 | 12µM* | -22% | u | u
Cn1c(/C=C/c2ccc(Br)cc2)c([N+](=O)[O-])c(=O)n(C)c1=O | -103* | 12µM* | 13µM* | u | 8.2µM*
CCOC(=O)c1c(NC(=O)c2cc(-c3ccc(O)cc3)on2)sc(C(C)=O)c1C | -2 | 5.8µM* | 5% | 22% | 4.6µM*
CCOc1cccc(CNCCO)c1OCc1ccc(Cl)cc1 | -55* | u | -22% | -23% | u
Cc1cnc(NC(=O)c2nn(C)cc2[N+](=O)[O-])s1 | -94* | -9% | u | u | 19%
CCCCN1CCC(CCC(=O)c2cc(Cl)c(N)cc2OC)CC1 | x | 27µM*! | x | x | u

High-throughput results (PubChem)
